Several values for one entry are separate records, joined by “and”; a condition that tells them apart may be missing. Equal entries are not always repeated. Hit rate of the full screen: of about 5,500 compounds, about 2,000 (36%) were called active. Another 18% or so got no clear call; they are omitted. No stated cut-off is given here; in the data, active means normalized growth mostly below about 0.91 (no sharp cut-off); inconclusive means no clear call, values can overlap the other calls; inactive means mostly above about 0.92. This is one part of the list.
Assay: chemical genetic growth profiling, strain panel (AID 1159580);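 further: tested at 20 µM; growth read once vehicle control cultures reached saturation at 30 °C; 1 = growth at the plate median or of vehicle wells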
Details: S. cerevisiae deletion strains, growth OD

Measured: normalized growth

NC[C@H]1O[C@H](OC2[C@@H](N)C[C@@H](N)[C@H](O[C@H]3O[C@H](CO)[C@@H](O)[C@H](N)[C@H]3O)[C@H]2O)[C@H](O)[C@@H](O)[C@@H]1O (some centres undefined)
inactive: locus YAL013W, strain DEP1, stronger effect = lower value 0.997 | locus YAL021C, strain ccr4, stronger effect = lower value 0.993 | locus YAL026C, strain drs2, stronger effect = lower value 0.998 | locus YAL030W, strain snc1, stronger effect = lower value 1 | locus YBL061C, strain skt5, stronger effect = lower value 1.01 | locus YBR009C, strain hhf1, stronger effect = lower value 1.01 | locus YBR021W, strain FUR4, stronger effect = lower value 0.97 | locus YBR023C, strain chs3, stronger effect = lower value 0.983 | locus YBR171W, strain sec66, stronger effect = lower value 0.989 | locus YBR229C, strain ROT2, stronger effect = lower value 0.988 | locus YBR231C, strain swc5, stronger effect = lower value 0.998 | locus YBR279W, strain paf1, stronger effect = lower value 1.01 | locus YCL011C, strain gbp2, stronger effect = lower value 0.999 | locus YCL016C, strain dcc1, stronger effect = lower value 0.985 | locus YCL029C, strain bik1, stronger effect = lower value 0.985 | locus YCL061C, strain MRC1, stronger effect = lower value 0.99 | locus YCL069W, strain vba3, stronger effect = lower value 0.998 | locus YCR088W, strain abp1, stronger effect = lower value 0.994 | locus YDL005C, strain med2, stronger effect = lower value 0.994 | locus YDL035C, strain GPR1, stronger effect = lower value 1.02 | locus YDL040C, strain nat1, stronger effect = lower value 1 | locus YDL074C, strain BRE1, stronger effect = lower value 0.991 | locus YDL101C, strain DUN1, stronger effect = lower value 0.986 | locus YDL134C, strain PPH21, stronger effect = lower value 1.01 | locus YDL185W, strain tfp1, stronger effect = lower value 0.997 | locus YDL192W, strain arf1, stronger effect = lower value 0.98 | locus YDR001C, strain nth1, stronger effect = lower value 0.995 | locus YDR069C, strain doa4, stronger effect = lower value 1 | locus YDR101C, strain arx1, stronger effect = lower value 0.99 | locus YDR137W, strain rgp1, stronger effect = lower value 0.997 | locus YDR150W, strain NUM1, stronger effect = lower value 1 | locus YDR159W, strain sac3, stronger effect = lower value 1 | locus YDR162C, strain NBP2, stronger effect = lower value 1 | locus YDR195W, strain ref2 0.961 | locus YDR297W, strain sur2, stronger effect = lower value 0.998 | locus YDR318W, strain mcm21, stronger effect = lower value 0.978 | locus YDR334W, strain swr1, stronger effect = lower value 0.988 | locus YDR335W, strain msn5, stronger effect = lower value 1 | locus YDR388W, stronger effect = lower value 0.993 | locus YDR392W, strain spt3, stronger effect = lower value 0.935 | locus YDR502C, strain sam2, stronger effect = lower value 1.01 | locus YEL003W, strain gim4, stronger effect = lower value 1.01 | locus YEL037C, strain rad23, stronger effect = lower value 1.01 | locus YEL061C, strain CIN8 (second series), stronger effect = lower value 0.999 | locus YEL061C, strain CIN8, stronger effect = lower value 0.997 | locus YER015W, strain faa2, stronger effect = lower value 0.978 | locus YER016W, strain bim1, stronger effect = lower value 1.01 | locus YER110C, stronger effect = lower value 0.97 | locus YER111C, strain swi4, stronger effect = lower value 0.994 | locus YER155C, strain BEM2 (second series), stronger effect = lower value 0.993 | locus YER155C, strain BEM2, stronger effect = lower value 0.993 | locus YER167W, strain BCK2, stronger effect = lower value 0.989 | locus YFR010W, strain ubp6, stronger effect = lower value 1 | locus YGL078C, strain dbp3, stronger effect = lower value 0.973 | locus YGL086W, strain mad1, stronger effect = lower value 1 | locus YGL167C, strain pmr1, stronger effect = lower value 1.01 | locus YGL173C, strain kem1, stronger effect = lower value 0.996 | locus YGL227W, strain vid30, stronger effect = lower value 0.991 | locus YGL240W, strain doc1, stronger effect = lower value 0.99 | locus YGL248W, strain PDE1, stronger effect = lower value 0.984 | locus YGL253W, strain hxk2, stronger effect = lower value 1.01 | locus YGR135W, strain pre9, stronger effect = lower value 0.943 | locus YGR252W, strain gcn5, stronger effect = lower value 0.967 | locus YHR013C, strain ard1, stronger effect = lower value 0.982 | locus YHR027C, strain rpn1, stronger effect = lower value 1 | locus YHR030C, strain SLT2, stronger effect = lower value 0.991 | locus YHR079C, strain IRE1 (second series), stronger effect = lower value 0.982 | locus YHR079C, strain IRE1, stronger effect = lower value 0.993 | locus YHR094C, strain hxt1, stronger effect = lower value 0.975 | locus YHR129C, strain ARP1, stronger effect = lower value 0.994 | locus YHR142W, strain chs7, stronger effect = lower value 0.998 | locus YHR200W, strain rpn10, stronger effect = lower value 0.993 | locus YIL066C, strain RNR3, stronger effect = lower value 0.994 | locus YIL073C, strain SPO22, stronger effect = lower value 0.954 | locus YIL125W, strain kgd1, stronger effect = lower value 0.987 | locus YIR030C, strain dcg1, stronger effect = lower value 0.99 | locus YJL092W, strain hpr5, stronger effect = lower value 1 | locus YJL095W, strain BCK1 (second series), stronger effect = lower value 0.997 | locus YJL095W, strain BCK1, stronger effect = lower value 0.99 and 1.01 | locus YJL115W, strain asf1, stronger effect = lower value 0.997 | locus YJL129C, strain trk1, stronger effect = lower value 0.991 | locus YJL134W, strain LCB3, stronger effect = lower value 0.996 | locus YJL154C, strain vps35, stronger effect = lower value 0.992 | locus YJL164C, strain tpk1, stronger effect = lower value 0.991 | locus YJL166W, strain qcr8, stronger effect = lower value 0.99 | locus YJL168C, strain set2, stronger effect = lower value 0.978 | locus YJL187C, strain SWE1 (second series), stronger effect = lower value 0.984 | locus YJL187C, strain SWE1, stronger effect = lower value 0.997 | locus YJR043C, strain POL32, stronger effect = lower value 1.03
